This passage reports composite z-score and z-score results from PubChem BioAssay.

Where “and” joins values, the source holds several entries; their conditions need not be identical. Equal values may be shown once. Calls of active or inactive are those of the source.

Test [1] is described as follows: binders of probe aFSTL3 on microarray, primary screen, stem cell growth factor project, biochemical, small-molecule microarray, fluorescence 635/667 (AID 1064).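 Further: measures binding of the biotinylated anti-FSTL3 antibody to printed compounds.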 Particulars: higher = more signal.
Test [2] in a line: binders from COS7 lysate, DM2A8 probe, primary screen, torsin A project, cell lysate, small-molecule microarray, fluorescence 635/667 (AID 1065). The settings on record: higher = more signal, COS7 lysate expressing mutant human TOR1A.
Test [3] in a line: binders of probe aFGF2 on microarray, primary screen, stem cell growth factor project, biochemical, small-molecule microarray, fluorescence 635/667 (AID 1067).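 Further: measures binding of biotinylated aFGF2 protein to printed compounds on slides; z-score merges feature fluorescence and signal-to-noise across triplicate slides.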 The settings on record: higher = more signal.
Test [4] is described as follows: binders of probe aFGF10 on microarray, primary screen, stem cell growth factor project, biochemical, small-molecule microarray, fluorescence 635/667 (AID 1071).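 Further: score merges 667 nm spot intensity and signal to noise from triplicate slides.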 Particulars: higher = more signal.
For test [5], the target named is Neurogenic locus notch homolog protein 2 (Homo sapiens) (UniProt Q04721). Nature of the test: Notch2 binders on small-molecule microarrays, primary screen, biochemical, small-molecule microarray, 635 nm fluorescence, stem cell growth factors (AID 1073). Particulars: Notch2 binding, higher = more signal.
Chain of Neurogenic locus notch homolog protein 2 (Homo sapiens) (Q04721 whole entry, looked up, canonical isoform): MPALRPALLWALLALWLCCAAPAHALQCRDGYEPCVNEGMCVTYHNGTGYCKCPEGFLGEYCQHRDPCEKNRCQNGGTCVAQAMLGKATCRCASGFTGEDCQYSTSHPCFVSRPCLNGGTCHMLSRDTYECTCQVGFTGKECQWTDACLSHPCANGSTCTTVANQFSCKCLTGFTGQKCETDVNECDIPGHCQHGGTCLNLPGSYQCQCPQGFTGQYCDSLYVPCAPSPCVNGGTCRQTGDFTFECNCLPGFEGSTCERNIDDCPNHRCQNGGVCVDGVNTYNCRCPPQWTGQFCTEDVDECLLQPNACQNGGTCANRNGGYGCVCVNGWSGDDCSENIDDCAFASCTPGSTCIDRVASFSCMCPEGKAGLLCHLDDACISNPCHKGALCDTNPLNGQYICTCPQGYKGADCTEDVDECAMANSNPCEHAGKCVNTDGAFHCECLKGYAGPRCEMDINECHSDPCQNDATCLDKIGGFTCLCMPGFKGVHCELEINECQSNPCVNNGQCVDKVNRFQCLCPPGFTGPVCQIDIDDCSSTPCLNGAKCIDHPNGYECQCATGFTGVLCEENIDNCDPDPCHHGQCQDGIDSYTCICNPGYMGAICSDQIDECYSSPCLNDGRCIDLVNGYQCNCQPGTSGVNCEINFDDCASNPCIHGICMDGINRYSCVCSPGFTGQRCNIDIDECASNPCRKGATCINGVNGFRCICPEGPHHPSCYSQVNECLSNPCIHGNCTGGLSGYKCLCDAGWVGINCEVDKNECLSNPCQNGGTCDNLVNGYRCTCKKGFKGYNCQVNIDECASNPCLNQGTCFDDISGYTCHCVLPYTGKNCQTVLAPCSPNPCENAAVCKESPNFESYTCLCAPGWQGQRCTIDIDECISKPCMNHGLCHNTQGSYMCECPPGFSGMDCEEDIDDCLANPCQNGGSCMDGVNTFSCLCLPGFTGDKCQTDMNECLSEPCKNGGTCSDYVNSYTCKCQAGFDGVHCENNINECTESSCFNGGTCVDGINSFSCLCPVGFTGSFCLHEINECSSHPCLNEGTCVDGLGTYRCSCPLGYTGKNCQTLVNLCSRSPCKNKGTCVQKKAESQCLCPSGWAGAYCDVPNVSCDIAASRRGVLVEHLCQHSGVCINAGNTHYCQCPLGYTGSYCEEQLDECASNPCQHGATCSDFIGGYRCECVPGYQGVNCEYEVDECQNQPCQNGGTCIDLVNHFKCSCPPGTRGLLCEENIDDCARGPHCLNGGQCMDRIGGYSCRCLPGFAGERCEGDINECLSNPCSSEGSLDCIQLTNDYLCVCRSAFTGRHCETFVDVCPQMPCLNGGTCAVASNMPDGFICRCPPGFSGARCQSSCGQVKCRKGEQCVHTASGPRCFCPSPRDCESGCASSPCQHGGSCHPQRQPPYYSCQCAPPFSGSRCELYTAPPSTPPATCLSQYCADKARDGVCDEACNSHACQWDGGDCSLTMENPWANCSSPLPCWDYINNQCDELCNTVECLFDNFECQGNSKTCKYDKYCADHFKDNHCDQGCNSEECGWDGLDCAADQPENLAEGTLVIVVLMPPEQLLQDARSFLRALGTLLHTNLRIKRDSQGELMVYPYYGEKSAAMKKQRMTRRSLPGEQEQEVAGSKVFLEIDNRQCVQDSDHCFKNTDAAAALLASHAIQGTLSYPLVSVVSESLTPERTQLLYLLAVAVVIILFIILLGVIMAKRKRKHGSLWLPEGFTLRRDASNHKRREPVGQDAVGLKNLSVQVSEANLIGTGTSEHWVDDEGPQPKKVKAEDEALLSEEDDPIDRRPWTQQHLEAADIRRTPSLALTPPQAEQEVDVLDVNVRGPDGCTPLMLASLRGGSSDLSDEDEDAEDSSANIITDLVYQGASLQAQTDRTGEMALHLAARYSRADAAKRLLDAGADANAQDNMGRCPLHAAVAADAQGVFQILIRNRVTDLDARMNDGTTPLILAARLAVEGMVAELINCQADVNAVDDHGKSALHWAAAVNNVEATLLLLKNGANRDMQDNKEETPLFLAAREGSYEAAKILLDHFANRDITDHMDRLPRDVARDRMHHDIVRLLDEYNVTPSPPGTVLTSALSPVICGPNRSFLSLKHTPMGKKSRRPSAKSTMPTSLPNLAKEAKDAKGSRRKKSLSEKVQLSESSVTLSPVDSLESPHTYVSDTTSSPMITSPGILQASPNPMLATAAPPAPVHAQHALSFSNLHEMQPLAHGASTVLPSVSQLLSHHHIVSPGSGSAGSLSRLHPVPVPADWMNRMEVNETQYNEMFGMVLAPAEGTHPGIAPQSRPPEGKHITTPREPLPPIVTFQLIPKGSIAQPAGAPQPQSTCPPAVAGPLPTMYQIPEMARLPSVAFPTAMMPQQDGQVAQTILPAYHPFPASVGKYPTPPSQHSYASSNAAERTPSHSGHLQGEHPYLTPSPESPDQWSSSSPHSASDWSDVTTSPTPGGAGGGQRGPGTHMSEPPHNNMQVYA
The target in test [6] is Pro-neuregulin-1, membrane-bound isoform (Homo sapiens) (UniProt Q02297). Nature of the test: NRG1 binders on small-molecule microarrays, primary screen, psychiatric disease protein project, biochemical, small-molecule microarray, fluorescence 635/667 (AID 1075).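 Further: score combines 667 nm spot fluorescence with signal to noise.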 Particulars: NRG1 binding, 635 nm fluorescence, higher = more signal.
Test [7] relates to Neuregulin-1 EGF-like domain. In words: binders of neuregulin-1 EGF-like domain, primary screen, biochemical, small-molecule microarray, 635 nm fluorescence (AID 1081).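 Further: binding of the protein to compounds printed on small-molecule microarray slides.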 The settings on record: small-molecule microarray binding, higher = more signal.
A short description of test [8]: FRG1 promoter luciferase signal modulators, primary screen, FRG1 inhibition for FSHD, cell-based, C2C12 myotubes, firefly/Renilla luciferase, luminescence (AID 1084). Particulars: higher = more signal, called active from +8 up or from −8 down.
Test [9] is described as follows: binders of probe aFST on microarray, primary screen, stem cell growth factor project, biochemical, small-molecule microarray, fluorescence 635/667 (AID 1086).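 Further: score merges 667 nm fluorescence with signal-to-noise of each printed compound spot.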 The settings on record: higher = more signal.
Test [10] is described as follows: binders of probe aHhip on microarray, primary screen, stem cell growth factor project, biochemical, small-molecule microarray, fluorescence 635/667 (AID 1087).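 Further: score merges spot fluorescence at 667nm with spot signal to noise ratio.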 Particulars: higher = more signal.
In test [11] the test system is PRMT1 (protein arginine N-methyltransferase 1). In words: PRMT1 binders on small-molecule microarrays, primary screen, biochemical, small-molecule microarray, 635 nm fluorescence (AID 1088).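 Further: binding of Prmt1 protein to compounds spotted on small-molecule microarray slides.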 The settings on record: small-molecule microarray binding, higher = more signal.
The nature of test [12]: yeast growth modulation, basal conditions, primary screen, YJM789 clinical isolate, OD600, 24 h (AID 1089).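 Further: growth of clinical yeast isolate S. cerevisiae YJM 789 seeded 1000 cells per well; test concentration not given here.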 The settings on record: S. cerevisiae YJM789 growth, higher = more signal, called active from +8 up or from −8 down.
The nature of test [13]: fission yeast growth modulation, primary screen, strain 972, OD600, 24 h, no modulator (AID 1090).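 Further: basal condition with compound alone and no growth modifier present; test concentration not given here.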 Particulars: S. pombe 972 growth, higher = more signal, called active from +8 up or from −8 down.
Test [14] in a line: S. cerevisiae growth modulation with rapamycin, primary screen, strain BY4716, OD600, 96 h (AID 1091). Further: test concentration not given here. Particulars: higher = more signal, called active from +8 up or from −8 down.
In test [15] the target is Torsin-1A-interacting protein 2 (Homo sapiens) (UniProt Q8NFQ8). Nature of the test: LULL1 binders on small-molecule microarray, primary screen, cell lysate, human LULL1 lysate, 635/667 nm fluorescence (AID 1092).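 Further: probe is lysate of COS7 cells overexpressing human LULL1; score merges per-feature 667 nm fluorescence with signal-to-noise.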 The settings on record: hLULL1 lysate binding, 635 nm fluorescence, higher = more signal.
Test [16] is described as follows: E. coli growth modulation, two-sided OD650, primary screen, E. coli filamentation project, strain DRC41, 24 h (AID 1093).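 Further: MC1000 strain lacking acrAB efflux and sulA so SOS filamentation is blocked; test concentration not given here.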 Particulars: OD650, 24 h, higher = more signal, called active from +8 up or from −8 down.
Test [17] can be described thus: small-molecule microarray binders of probe aLefty2, primary screen, biochemical, biotinylated probe, 635/667 nm fluorescence (AID 1094).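 Further: score merges spot fluorescence near 667 nm with spot signal-to-noise ratio.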 Particulars: higher = more signal.
Test [18] relates to Noggin (protein binding on small-molecule microarray). Nature of the test: Noggin binders on small-molecule microarray, primary screen, biochemical, 635/667 nm fluorescence (AID 1095).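 Further: score merges 667 nm feature fluorescence with signal to noise over triplicate slides.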 Particulars: 635 nm fluorescence, higher = more signal.
Test [19] addresses Neurogenic locus notch homolog protein 3 (Homo sapiens) (UniProt Q9UM47). Nature of the test: NOTCH3 binders on small-molecule microarray, primary screen, biochemical, 635/667 nm fluorescence (AID 1096). Particulars: NOTCH3 binding, 635 nm fluorescence, higher = more signal.
A short description of test [20]: small-molecule microarray binders of probe aEGFR, primary screen, biochemical, biotinylated probe, 635/667 nm fluorescence (AID 1097).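 Further: probe is a biotinylated anti-EGFR antibody binding compounds printed on slides; score combines fluorescence near 667 nm and signal to noise of each spot.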 Particulars: higher = more signal.

Chain of Neurogenic locus notch homolog protein 3 (Homo sapiens) (Q9UM47 whole entry, looked up): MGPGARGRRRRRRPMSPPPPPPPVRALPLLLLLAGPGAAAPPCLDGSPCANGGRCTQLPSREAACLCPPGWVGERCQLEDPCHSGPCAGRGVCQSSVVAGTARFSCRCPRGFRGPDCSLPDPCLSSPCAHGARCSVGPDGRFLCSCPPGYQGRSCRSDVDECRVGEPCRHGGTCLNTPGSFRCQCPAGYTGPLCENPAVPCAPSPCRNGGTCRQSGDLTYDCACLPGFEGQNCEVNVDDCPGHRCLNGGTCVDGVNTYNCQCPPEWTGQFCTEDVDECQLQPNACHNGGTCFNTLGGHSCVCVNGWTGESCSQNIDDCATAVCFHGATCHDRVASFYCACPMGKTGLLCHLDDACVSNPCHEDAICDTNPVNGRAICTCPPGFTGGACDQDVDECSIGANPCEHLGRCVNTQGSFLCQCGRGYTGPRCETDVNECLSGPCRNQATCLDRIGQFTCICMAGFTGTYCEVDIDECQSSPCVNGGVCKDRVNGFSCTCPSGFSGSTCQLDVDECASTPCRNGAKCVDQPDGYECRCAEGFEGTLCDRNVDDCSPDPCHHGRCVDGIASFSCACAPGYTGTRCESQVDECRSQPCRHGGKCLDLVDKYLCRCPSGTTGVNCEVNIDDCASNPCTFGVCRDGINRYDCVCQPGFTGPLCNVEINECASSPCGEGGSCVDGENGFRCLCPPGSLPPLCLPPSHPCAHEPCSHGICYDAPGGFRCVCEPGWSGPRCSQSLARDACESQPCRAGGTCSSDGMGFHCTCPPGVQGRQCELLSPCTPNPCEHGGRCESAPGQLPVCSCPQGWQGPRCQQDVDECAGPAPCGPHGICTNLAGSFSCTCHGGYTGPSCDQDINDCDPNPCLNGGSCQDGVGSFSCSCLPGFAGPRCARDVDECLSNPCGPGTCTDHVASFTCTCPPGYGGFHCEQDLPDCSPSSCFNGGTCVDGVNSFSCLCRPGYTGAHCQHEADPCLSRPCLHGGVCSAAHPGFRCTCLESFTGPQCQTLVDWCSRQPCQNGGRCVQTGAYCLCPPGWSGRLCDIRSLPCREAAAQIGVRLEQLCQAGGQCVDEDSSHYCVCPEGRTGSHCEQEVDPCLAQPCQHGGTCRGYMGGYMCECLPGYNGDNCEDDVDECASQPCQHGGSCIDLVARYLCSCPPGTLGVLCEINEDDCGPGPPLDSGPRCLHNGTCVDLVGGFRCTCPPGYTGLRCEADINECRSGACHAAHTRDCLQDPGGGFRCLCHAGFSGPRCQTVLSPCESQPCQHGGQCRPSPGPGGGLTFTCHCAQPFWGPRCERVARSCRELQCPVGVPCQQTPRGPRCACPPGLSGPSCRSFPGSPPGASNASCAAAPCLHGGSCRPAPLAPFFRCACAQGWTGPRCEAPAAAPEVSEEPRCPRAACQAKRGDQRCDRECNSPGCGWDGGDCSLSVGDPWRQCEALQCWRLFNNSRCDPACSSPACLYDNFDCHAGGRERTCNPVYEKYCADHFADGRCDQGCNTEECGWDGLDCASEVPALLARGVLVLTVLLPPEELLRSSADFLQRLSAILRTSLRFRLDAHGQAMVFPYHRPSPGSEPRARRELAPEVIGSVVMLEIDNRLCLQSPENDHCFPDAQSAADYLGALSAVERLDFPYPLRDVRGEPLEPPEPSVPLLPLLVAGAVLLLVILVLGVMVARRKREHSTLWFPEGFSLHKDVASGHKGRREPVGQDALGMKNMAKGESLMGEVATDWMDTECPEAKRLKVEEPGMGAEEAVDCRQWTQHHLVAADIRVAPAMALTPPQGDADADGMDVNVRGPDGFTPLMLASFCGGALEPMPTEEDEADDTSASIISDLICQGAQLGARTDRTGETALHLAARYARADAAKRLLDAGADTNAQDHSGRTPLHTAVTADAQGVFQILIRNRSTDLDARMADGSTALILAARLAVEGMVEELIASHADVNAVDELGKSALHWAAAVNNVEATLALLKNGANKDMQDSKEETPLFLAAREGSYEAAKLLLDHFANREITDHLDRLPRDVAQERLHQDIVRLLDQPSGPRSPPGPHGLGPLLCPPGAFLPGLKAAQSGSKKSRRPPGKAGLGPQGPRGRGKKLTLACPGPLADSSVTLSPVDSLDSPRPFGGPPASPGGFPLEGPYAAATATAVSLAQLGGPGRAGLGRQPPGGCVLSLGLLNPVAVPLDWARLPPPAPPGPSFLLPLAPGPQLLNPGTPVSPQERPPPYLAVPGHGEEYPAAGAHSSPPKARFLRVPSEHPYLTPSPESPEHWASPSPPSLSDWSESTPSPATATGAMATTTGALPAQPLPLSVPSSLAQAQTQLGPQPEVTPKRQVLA

For `C[C@@H]1CC[C@H]2C(=O)N3[C@@H](CC[C@@H](C)[C@@H]3c3ccc(-c4ccco4)cc3)C(=O)N2[C@H]1c1ccc(-c2ccco2)cc1`, the composite z-score is -0.23 and 1.14 in test [1]; 0.762 and 1.98 in [2]; -0.0084 and -0.0668 in [3]; 0.906 and 1.16 in [4]; 0.422 and 1.15 in [5]; 0.992 and 0.667 in test [6]. Further, the composite z-score is 1.29 and 1.3 in test [7]; 0.443 and 1.26 in test [9]; 0.132 and 0.259 in test [10]; 1.56 and 1.49 in test [11]; 2.17 and 0.787 in [15]; 0.0935 and 0.525 in test [17]. For the same compound, the composite z-score is 1.34 and 1.77 in test [18]; 1.04 and 1.06 in [19]; 0.0374 and 0.181 in [20]. Besides, the z-score in test [8] was -0.248 (inactive) and 0.445 (inactive); in test [12] it was -0.0519 (inactive) and -0.0158 (inactive); in test [13] it was 0.453 (inactive) and -1.28 (inactive); in test [14], 0.849 (inactive) and -0.324 (inactive); in [16], 0.196 (inactive) and 0.917 (inactive).

For `Cc1cc2c(nc1C)CCCN2CC(C)ON=C[C@@H](C)[C@H](OCc1ccccc1)C(C)C` (stereo not given in full), the composite z-score was -0.461 in [1]; 0.478 in test [2]; -0.0724 in test [3]; -0.0706 in test [4]; -0.461 in [5]; -0.869 in [6]. The composite z-score in [7] was -0.868; in test [9] it was 0.374; in [10], 0.102; in [11] it was -1.37; in test [15], -0.817; in [17], -0.134. In addition, the composite z-score in test [18] is 0.41; in test [19], 0.298; in [20] it was -0.068. Moreover, the z-score is -0.201 (inactive) in [8]; 0.481 (inactive) in test [12]; 0.514 (inactive) in test [13]; 1.24 (inactive) in test [14]; 0.448 (inactive) in test [16].

Regarding `COc1ccc(-c2ccc3c(n2)CCCN3CC(O)CN2CCCc3nc(-c4ccc(Br)cc4)ccc32)cc1` (stereo not given), the composite z-score is 0.0623 and 0.0721 in test [1]; 0.744 and 0.464 in test [2]; 0.12 in test [3]; 0.505 and 0.348 in test [4]; 0.684 and 0.709 in test [5]; 1.05 and 0.841 in test [6]. Further, the composite z-score in test [7] was 0.973 and 0.101; in test [9] it was 0.584 and 0.306; in [10], 0.281 and 0.167; in [11], 1.47 and -0.0348; in [15], 1.24 and 0.778; in [17] it was 0.351 and 0.141. Further, the composite z-score in test [18] was 0.348 and 0.245; in test [19], 0.877 and 0.491; in test [20] it was 0.181 and 0.106. Also, the z-score was 3.12 (inactive) and 3.15 (inactive) in test [8]; 0.0467 (inactive) and -0.621 (inactive) in test [12]; -0.665 (inactive) and 0.124 (inactive) in test [13]; -2.52 (inactive) and -1.64 (inactive) in test [14]; 0.0393 (inactive) and 0.816 (inactive) in [16].

Regarding `C=CCN(C(=O)C1N(c2c(Cl)cccc2CO)C(=O)C2C(C(=O)O)C3C=CC21O3)C(C)(C)C` (stereo not given), the composite z-score was -0.933 and 1.87 in test [1]; -1.67 and -0.997 in test [2]; -0.238 and -0.0459 in test [3]; -0.782 and -0.419 in test [4]; -0.872 and -1.15 in [5]; 0.0516 and -0.736 in test [6]. The composite z-score in test [7] was 0.0868 and -0.844; in test [9], -0.347 and -0.422; in [10], -1.01 and 0.51; in test [11], -0.17 and -0.656; in test [15], 0.893 and -1.28; in test [17] it was -0.359 and -0.152. For the same compound, the composite z-score in test [18] was -1.7 and -1.45; in [19], -0.873 and -0.616; in test [20] it was -0.403 and -0.366. Also, the z-score was 0.756 (inactive) and -1.07 (inactive) in test [8]; 0.61 (inactive) and -1.92 (inactive) in test [12]; 0.857 (inactive) and -1.43 (inactive) in test [13]; -0.509 (inactive) and -0.74 (inactive) in test [14]; 2.58 (inactive) and 1.44 (inactive) in test [16].
